# A selection: hits, their analogues and other compounds. The true share with any hit is near 7.5%.
# Rab9 prom act: qHTS Assay for Rab9 Promoter Activators; Huh7 Rab9 promoter-luciferase reporter, luminescence, 24 h; Potency, µM (series often up to 9.22 µM), actives largely listed as activators; 320,000 compounds, 2.8% hits; AID 485297, 2010; also: nearly all actives have a fitted effect of over 60% in size
#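 Luciferase signal after 10 min detection reagent at ambient indicates Rab9 promoter upregulation; stably transfected Huh7 cells were treated 24 h with compound in DMSO at 37 °C, 5% CO2.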
# FLuc modulator: qHTS profiling assay for firefly luciferase inhibitor/activator using purifed enzyme and Km concentrations of substrates (counterscreen for miR-21 project) | Luciferin 4-monooxygenase (Photinus pyralis), P08659 | purified FLuc, Km substrates, luminescence inhibition | Potency, µM (series often up to 57.5 µM), actives largely listed as inhibitors | 360,000 compounds, 6.9% hits | AID 588342, 2011; also: nearly all actives have a fitted effect of over 55% in size
# Target sequence (P08659 whole entry, looked up): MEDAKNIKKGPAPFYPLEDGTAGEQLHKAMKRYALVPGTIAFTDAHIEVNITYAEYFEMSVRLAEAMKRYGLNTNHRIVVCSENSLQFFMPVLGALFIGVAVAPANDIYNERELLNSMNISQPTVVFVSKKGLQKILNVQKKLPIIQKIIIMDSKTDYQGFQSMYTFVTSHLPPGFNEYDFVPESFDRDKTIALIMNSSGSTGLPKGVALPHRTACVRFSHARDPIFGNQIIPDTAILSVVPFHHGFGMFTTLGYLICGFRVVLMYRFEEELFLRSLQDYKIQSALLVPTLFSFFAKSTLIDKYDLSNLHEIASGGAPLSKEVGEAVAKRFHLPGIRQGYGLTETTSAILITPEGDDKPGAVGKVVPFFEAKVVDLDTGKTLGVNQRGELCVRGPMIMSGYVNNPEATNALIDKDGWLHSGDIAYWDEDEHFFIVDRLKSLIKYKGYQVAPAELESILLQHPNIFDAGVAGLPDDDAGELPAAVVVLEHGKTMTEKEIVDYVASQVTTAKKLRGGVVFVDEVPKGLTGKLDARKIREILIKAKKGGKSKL
#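 Purified P. pyralis luciferase (10nM final) with 10uM D-luciferin and 10uM ATP (Km levels) in 50mM Tris acetate pH 7.5, 10mM Mg acetate, 0.01% Tween-20, 0.05% BSA; qHTS 6-point titration, ~60 µM downward; luminescence read.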
# ELG1 genotox: qHTS screen for small molecules that induce genotoxicity in human embryonic kidney (HEK293T) cells expressing luciferase-tagged ELG1; AID 504466, 2011; HEK293T ELG1-luciferase reporter, luminescence, 16 h; 330,000 compounds, 1.3% hits; Potency, µM (doses to about 46 µM), actives largely listed as activators; also: nearly all actives have a fitted effect of over 60% in size
#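 DMSO vehicle served as control against compound-treated ELG1-luciferase HEK293T cells; exposure lasted 16 hr at 37 °C and 5% CO2, followed by ONE-Glo luminescence detection after 30 min.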
# SMN2 splice enh: qHTS Assay for Enhancers of SMN2 Splice Variant Expression | HEK293 SMN2-luciferase splicing reporter, luminescence, 30-36 h | Potency, µM (top dose mostly 46.1 µM), hits mostly activators | 210,000 compounds, 2.8% hits; also: nearly all actives have a fitted effect of over 55% in size
#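 HEK293 cells carry an SMN2 […]–luciferase reporter in which exon 7 inclusion puts luciferase in frame. Cells were plated 10-12 h before compound addition, then incubated 30-36 h at 37C. ONE-Glo luminescence was read; sodium butyrate at 4.5 mM final served as control.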
# KinaseGlo FLuc: Counterscreen for Luciferase (Kinase-Glo TM) Inhibition; Luciferin 4-monooxygenase (Photuris pensylvanica), Q27757; Kinase-Glo luciferase, ATP luminescence, 8 min; Potency, µM (titrated, usually from 38.3 µM), actives largely listed as inhibitors; 200,000 compounds, 0.28% hits; AID 1379, 2008; also: nearly all actives have a fitted effect of over 60% in size
#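 Light output from Kinase-Glo luciferase with luciferin and 10 uM ATP in 50 mM imidazole pH 7.2, KCl, MgCl2, Tween 20, BSA; compound pin-delivered, 8-min ambient incubation, then luminescence read.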
# NPC1 prom act: qHTS Assay for NPC1 Promoter Activators. Huh7 NPC1 promoter luciferase reporter, 24 h. Potency, µM (highest dose often 9.22 µM), usual class: activators. 320,000 compounds, 2.4% hits. AID 485313, 2010; also: nearly all actives have a fitted effect of over 60% in size
#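 Compounds in DMSO were transferred onto Huh7 NPC1-luciferase reporter cells pre-incubated 2 h; after 24 h at 37 °C, Amplite reagent was dispensed and luminescence recorded 10 min later.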
# A number is an active result; – = inactive; ? = inconclusive; · = no result given; [ ] = another dose, or the depositor's remark. Calls follow the shape of the dose curve; as a rule, active = well fitted curve in the direction sought with a large enough effect; inconclusive = small, poorly fitted or top-dose-only effect, or another doubt; inactive = no such curve, though single readings can be large; an effect the other way counts as inactive or inconclusive.
SMILES,Rab9 prom act,FLuc modulator,ELG1 genotox,SMN2 splice enh,KinaseGlo FLuc,NPC1 prom act
COc1ccccc1NC(=O)C1=C(C)Nc2nc(SCC(=O)c3ccc(C)cc3)nn2C1c1ccc(F)cc1 (stereo not drawn),·,–,·,·,·,·
COc1ccc(/C=N/N2C(=O)CSC2=S)cc1,·,?,·,–,–,·
COc1cc(CNn2cnnc2)ccc1OCC(=O)NC1CCCCC1,–,–,–,–,–,–
Cn1nccc1C(=O)Nc1sc2c(c1C(N)=O)CCCC2,?,9.53µM,?,–,–,–
COc1ccccc1C1Nc2c(sc3nc(C)cc(C)c23)C(=O)N1c1ccccc1 (stereo not drawn),·,?,·,13µM,·,·
COc1cccc(NC(=O)Nc2nc(SC(C)(C)C)ns2)c1,–,10.7µM,–,·,·,–
c1ccc2c(c1)Cn1c-2nc2ccccc21,1.1µM,6µM,?,10µM,11µM,1.4µM
Cn1cccc1C(=O)/C(C#N)=C/c1ccc(F)cc1,–,6.7µM,–,·,·,–
CCN(CC)S(=O)(=O)c1ccc(NC(=O)NCc2noc3ccc(C)cc23)cc1,·,–,·,·,·,·
O=C(Nc1ccccc1)C12CC1/C(=N\O)c1ccccc1O2 (stereo not drawn),·,·,·,–,·,·
COc1ccc2cc(/C=C/C(=O)N3CCN(CC(=O)N4CCCCCC4)CC3)ccc2c1,–,?,–,·,·,–
Cc1nc(-c2ccc(Cl)cc2)sc1C1(C)CC(c2cccc(Cl)c2)=NO1 (stereo not drawn),–,23.9µM,–,·,·,–
CCc1nc2oc3ccccc3c(=O)c2c(=O)n1-c1ccccc1,–,–,13µM,11µM,–,–
O=C(Nc1cc(Cl)ccc1N1CCCC1)C1=COCCO1,–,–,–,·,·,–
COc1ccc(N2CCN(C(=O)CCS(=O)(=O)c3cc4c(cc3Cl)NC(=O)CO4)CC2)cc1,·,–,·,·,·,·
c1ccc2cc(-c3cc4ccccn4c3)ccc2c1,3.2µM,0.85µM,3.7µM,11µM,–,3.2µM
COC(=O)c1sccc1NC(=O)c1cc2c(s1)CCCC2,?,8.5µM,–,–,–,–
O=C(c1cccc(Cl)c1)n1nc(-c2ccco2)nc1NCc1cccs1,·,–,·,–,·,·
COc1ccc(CNc2ccc(Br)cc2)cc1,?,24µM,?,–,–,?
COc1ccc(-c2ccc(C(=O)O)c(=O)[nH]2)cc1,–,–,–,?,–,–
C/C(=N\NC(=O)c1ccccc1OCc1ccc(F)cc1)c1ccccn1,–,21.3µM,–,·,·,–
CCCS(=O)(=O)NCc1cn2c(C)csc2n1,?,?,12µM,11µM,–,?
COc1cccc(NC(=O)CSc2nc(=O)n(Cc3ccncc3)c3c2CCC3)c1,·,–,·,·,·,·
CC(=O)Nc1ccc(NC(=O)CSc2ccc(-c3ccc(-n4ccnc4)cc3)nn2)cc1,–,?,–,·,·,–
N#C/C(=C(/O)c1ccc2c(c1)OCO2)c1nc2cc(C(F)(F)F)ccc2s1,–,16.9µM,–,·,·,–
SMILES,Rab9 prom act,FLuc modulator,ELG1 genotox,SMN2 splice enh,KinaseGlo FLuc,NPC1 prom act
CCCOc1ccccc1Cn1c(=O)sc2ccccc21,·,–,·,–,·,·
O=C(OCC1COc2ccccc2O1)c1ccccc1F (stereo not drawn),–,6µM,–,–,–,–
Cc1ccc2nc(SC(C)C(=O)NC3CCCC3)[nH]c2c1 (stereo not drawn),·,·,–,·,·,·
Cc1ccc(OCC(=O)Nc2ccon2)c([N+](=O)[O-])c1,3.16µM,8.49µM,10.3µM,·,·,3.16µM
CCC(=O)Nc1cccc(NC(=S)NC(=O)c2ccc(Cl)cc2Cl)c1,?,?,–,–,–,?
CCOC(=O)c1ccc(NC(=O)c2ccc(NC(=O)c3ccccc3)cc2)cc1,–,–,?,?,–,–
Cc1ccc(NC(=O)/C(Cl)=C/c2ccccc2)cc1C,2.5µM,0.76µM,?,?,–,1.8µM
COc1cc(NC(=O)c2cccs2)c(C(=O)OCC(=O)c2cc(C)n(-c3ccccc3)c2C)cc1OC,–,5.4µM,–,–,–,–
O=C(Nc1cccc(Cl)c1)NC1CCCCC1,?,?,–,–,–,?
CC(C)Oc1cccc(NC(=O)C2CCN(S(=O)(=O)Cc3ccccc3)CC2)c1,·,–,·,·,·,·
CC(=O)c1sc(N/N=C\c2ccc(N(C)C)cc2)nc1C,2.5µM,1.3µM,4.6µM,·,·,1.3µM
C/C(=N\Nc1ccccc1)c1cccc(N)c1,?,21µM,?,·,·,–
c1cncc(CNc2ncncc2-c2ccc3c(c2)OCO3)c1,·,·,·,–,–,·
Cc1cc(C)c2nc(N3CCC(C(=O)NCCCN4CC(C)CC(C)C4)CC3)sc2c1 (stereo not drawn),–,?,–,–,–,–
N#Cc1ccc(OC(=O)c2cc(-c3ccc4c(c3)OCCO4)on2)cc1,·,21µM,·,·,·,·
COC(=O)c1ccccc1NC(=O)CSc1ccc(C)cc1,–,–,–,–,–,–
CCCCCC(=O)c1c(C)[nH]c(C(=O)OCC)c1C,–,?,–,–,–,–
